Results reported in PubChem BioAssay (Tox21).
Results filed as inconclusive are left out. Activity calls are given as the source filed them. Unless noted, the call rests on the fitted dose curve; in most records, active means well fitted curve in the direction sought with a large enough effect in the repeat runs; inconclusive means weak or mixed curves; inactive means no such curve, though single readings can be large; an effect the other way counts as inactive or inconclusive.

Columns and labels:
[1] = A CellTox Green Cytotoxicity Assay to monitor cytotoxicity in HEK293 cells - 32 hour (AID 1224881); further: nearly all actives have a fitted effect of over 40% in size
Method in brief: (§1)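 Dead-cell fluorescence measured kinetically: asymmetric cyanine dye, HEK293, 600 cells/well, 5 h settle, 23 nL cpd/DMSO, 37 C, reads 0–40 h every 8 h.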

[2] = A CellTox Green Cytotoxicity Assay to monitor cytotoxicity in HepG2 cells - 32 hour (AID 1224883); further: nearly all actives have a fitted effect of over 50% in size
Method in brief: (§2)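 First, HepG2 cells (600/well) mixed with reagent were plated; second, after 5 h at 37 C they received compounds via pintool; third, fluorescence was measured at 0 h through 40 h at 8 h intervals.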

[3] = A CellTox Green Cytotoxicity Assay to monitor cytotoxicity in HEK293 cells - 8 hour (AID 1224884); further: nearly all actives have a fitted effect of over 35% in size
Method in brief: as §1

[4] = qHTS RealTime-Glo MT Cell Viability Assay in HepG2 cells - 16 hour (AID 1224885); further: nearly all actives have a fitted effect of over 50% in size
Method in brief: (§3)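 Luminescence read-out: viable HepG2 cells reduce a prosubstrate to a NanoLuc substrate, giving a signal proportional to live cell number. Reads taken at 0, 8, 16, 24, 32 and 40 h of compound exposure at 37 C.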

[5] = qHTS RealTime-Glo MT Cell Viability Assay in HEK293 cells - 24 hour (AID 1224886); further: top concentration of the series differs between compounds; nearly all actives have a fitted effect of over 50% in size
Method in brief: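 Nonlytic real-time viability readout: viable cells convert prosubstrate to NanoLuc substrate, giving luminescence proportional to live cell number. HEK293, 600 cells/well, compound added after 5 h, continuous culture at 37 C.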

[6] = qHTS RealTime-Glo MT Cell Viability Assay in HEK293 cells - 8 hour (AID 1224887); further: top concentration of the series differs between compounds; nearly all actives have a fitted effect of over 50% in size
Method in brief: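 600 HEK293 cells per well, dispensed already mixed with RealTime-Glo MT reagents. Compound dosing came 5 h later. The same wells were read for luminescence at 0, 8, 16, 24, 32 and 40 h of exposure at 37 C.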

[7] = A CellTox Green Cytotoxicity Assay to monitor cytotoxicity in HEK293 cells - 16 hour (AID 1224888); further: nearly all actives have a fitted effect of over 35% in size
Method in brief: as §1

[8] = qHTS RealTime-Glo MT Cell Viability Assay in HepG2 cells - 0 hour (AID 1224889); further: nearly all actives have a fitted effect of over 50% in size
Method in brief: as §3

[9] = A CellTox Green Cytotoxicity Assay to monitor cytotoxicity in HepG2 cells - 8 hour (AID 1224890); further: nearly all actives have a fitted effect of over 45% in size
Method in brief: as §2

[10] = qHTS assay to identify small molecule antagonists of the estrogen receptor alpha (ER-alpha) signaling pathway using the BG1 cell line in the presence of 0.1 nM 17-beta-estradiol - cell viability counter screen (AID 1259241); further: nearly all actives have a fitted effect of over 40% in size
Method in brief: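 Live-cell protease activity (CellTiter-Fluor fluorescence, 30 min) was read in the same wells after VM7Luc4E2 cells had been exposed to compounds with 0.1 nM 17beta-estradiol for 22 hr at 37C.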

[11] = qHTS assay to identify small molecule antagonists of the androgen receptor (AR) signaling pathway using the MDA cell line in the presence of 0.5 nM R1881 - cell viability counter screen (AID 1259242); further: nearly all actives have a fitted effect of over 45% in size
Method in brief: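 qHTS format. MDA-kb2 (MMTV-luc, AR/GR responsive) + cpd + 0.5 nM R1881 final, 16 hr 37C/0% CO2 → CellTiter-Fluor 30 min → fluorescence intensity.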

[12] = qHTS assay to identify small molecule HDAC inhibitors (AID 1259364); further: potency means the concentration at half of the fitted maximal effect;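 further: wild-type HCT-116 cells with endogenous class I/II HDAC activity; nearly all actives have a fitted effect of over 45% in size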; on activity change, negative = inhibition: top concentration of the series differs between compounds
Method in brief: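 Quantitative high-throughput format: overnight-seeded HCT-116 cells got compounds for 2 hr at 37C; HDAC-Glo I/II reagent added, 30 min RT, luminescence measured.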

[13] = qHTS assay to identify small molecule HDAC inhibitors - cell viability counter screen (AID 1259365)
Method in brief: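 HCT-116 (wild type), 1,500 cells/well, overnight 37C/5% CO2; compound in DMSO 2hr; CellTiter-Glo 30min RT; luminescence read.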

[14] = qHTS assay to identify small molecule agonists of the sonic hedgehog signaling (Shh) pathway - cell viability counter screen (AID 1259366); further: nearly all actives have a fitted effect of over 50% in size
Method in brief: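 CellTiter-Fluor fluorescence read-out, 1 hr at 37C, added after 23hr compound exposure. Cells: 3T3 Gli1-Luc, an NIH/3T3 clone with stably integrated Gli1-Luc reporter, plated 4hr before compound.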

[15] = qHTS assay to identify small molecule antagonists of the sonic hedgehog signaling (Shh) pathway - cell viability counter screen (AID 1259367); further: nearly all actives have a fitted effect of over 55% in size
Method in brief: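 CellTiter-Fluor signal in conditioned medium-stimulated 3T3 Gli1-Luc cells, 23 hr compound exposure, 37C.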

[16] = qHTS assay to identify small molecule agonists of the sonic hedgehog signaling (Shh) pathway (AID 1259368; calls by dose curve;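 further: NIH/3T3-derived 3T3Gli1-Luc cells carrying a stable Gli1-driven firefly luciferase reporter; series mostly up to about 92 µM; nearly all actives have a fitted effect of over 15% in size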)
Method in brief: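 Quantitative high-throughput format using a Gli1-driven firefly luciferase reporter line derived from NIH/3T3 cells. After a 24 hr compound treatment at 37 C and 5% CO2, luminescence reported Gli1 response element activity.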

[17] = biological target: Estrogen receptor (Homo sapiens) (UniProt P03372); test: qHTS assay to identify small molecule antagonists of the estrogen receptor alpha (ER-alpha) signaling pathway using the BG1 cell line in the presence of 0.1 nM 17-beta-estradiol (AID 1259244); further: nearly all actives have a fitted effect of over 50% in size
Chain of Estrogen receptor (Homo sapiens) (P03372 whole entry, looked up): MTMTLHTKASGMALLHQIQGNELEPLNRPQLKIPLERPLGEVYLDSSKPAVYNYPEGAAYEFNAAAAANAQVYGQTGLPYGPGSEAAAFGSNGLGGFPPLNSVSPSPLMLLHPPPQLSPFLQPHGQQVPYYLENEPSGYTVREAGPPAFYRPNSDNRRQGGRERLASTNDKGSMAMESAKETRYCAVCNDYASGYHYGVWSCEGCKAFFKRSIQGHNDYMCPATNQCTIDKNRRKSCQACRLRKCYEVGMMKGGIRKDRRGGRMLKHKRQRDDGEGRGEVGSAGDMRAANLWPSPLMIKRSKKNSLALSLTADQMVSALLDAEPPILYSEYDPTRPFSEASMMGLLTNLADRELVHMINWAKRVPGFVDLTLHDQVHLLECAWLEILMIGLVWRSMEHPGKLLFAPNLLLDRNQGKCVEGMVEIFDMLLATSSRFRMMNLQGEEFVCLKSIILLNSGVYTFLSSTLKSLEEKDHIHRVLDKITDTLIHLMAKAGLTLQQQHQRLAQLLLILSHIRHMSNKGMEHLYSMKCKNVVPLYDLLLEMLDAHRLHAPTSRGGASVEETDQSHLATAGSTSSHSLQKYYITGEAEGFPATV
Method in brief: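 Reporter is a stably transfected luciferase under four estrogen responsive elements in VM7Luc4E2 cells expressing native full-length ER-alpha; inhibition of 0.1 nM (final) 17beta-estradiol-driven signal over 22 h is read by luminescence.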

[18] = A CellTox Green Cytotoxicity Assay to monitor cytotoxicity in HepG2 cells - 0 hour (AID 1224882); further: nearly all actives have a fitted effect of over 35% in size
Method in brief: as §2

[19] = biological target: Androgen receptor (Homo sapiens) (UniProt P10275); test: qHTS assay to identify small molecule antagonists of the androgen receptor (AR) signaling pathway using the MDA cell line in the presence of 0.5 nM R1881 (AID 1259243); further: nearly all actives have a fitted effect of over 50% in size
Chain of Androgen receptor (Homo sapiens) (P10275 whole entry, looked up): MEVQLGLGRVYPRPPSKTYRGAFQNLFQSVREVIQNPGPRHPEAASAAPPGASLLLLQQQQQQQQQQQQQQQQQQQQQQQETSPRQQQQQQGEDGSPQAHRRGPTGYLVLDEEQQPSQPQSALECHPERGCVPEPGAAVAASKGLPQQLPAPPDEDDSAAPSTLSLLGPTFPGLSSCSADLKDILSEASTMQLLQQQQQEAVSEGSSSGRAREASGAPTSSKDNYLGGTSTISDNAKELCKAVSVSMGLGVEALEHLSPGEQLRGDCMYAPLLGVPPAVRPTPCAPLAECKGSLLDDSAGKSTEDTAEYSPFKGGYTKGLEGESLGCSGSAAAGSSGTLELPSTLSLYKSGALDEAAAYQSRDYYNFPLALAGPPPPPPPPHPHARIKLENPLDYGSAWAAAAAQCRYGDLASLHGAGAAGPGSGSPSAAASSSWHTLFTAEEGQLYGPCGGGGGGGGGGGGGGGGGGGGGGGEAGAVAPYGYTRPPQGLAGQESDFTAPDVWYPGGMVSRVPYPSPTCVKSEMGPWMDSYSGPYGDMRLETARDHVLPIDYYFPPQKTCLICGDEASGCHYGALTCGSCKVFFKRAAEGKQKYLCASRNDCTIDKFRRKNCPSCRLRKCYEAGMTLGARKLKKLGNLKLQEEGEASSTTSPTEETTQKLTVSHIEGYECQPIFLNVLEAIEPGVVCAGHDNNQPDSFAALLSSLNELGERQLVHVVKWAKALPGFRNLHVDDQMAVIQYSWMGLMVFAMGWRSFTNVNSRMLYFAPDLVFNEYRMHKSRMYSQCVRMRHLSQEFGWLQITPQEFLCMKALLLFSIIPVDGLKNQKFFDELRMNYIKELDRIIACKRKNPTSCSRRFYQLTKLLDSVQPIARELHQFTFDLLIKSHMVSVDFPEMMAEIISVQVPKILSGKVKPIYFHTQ
Method in brief: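 Antagonist mode quantitative HTS in MDA-kb2 MMTV-luciferase cells, agonist R1881 at 0.5 nM final, 16 hr exposure at 37C and 0% CO2, luminescent detection.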

[20] = qHTS assay to identify small molecule phospholipidosis (PLD) inducers (AID 1259344; active means well fitted curve in the direction sought with a large enough effect; an effect the other way counts as inactive or inconclusive)
Method in brief: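 Accumulated phospholipid, stained red by LipidTOX during 24 h compound treatment of HepG2 cells at 37 C, is quantified from images as pit number and intensity, normalised per cell using Hoechst-stained nuclei.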
On the % scale 0 is the no-effect control and ±100 the full control effect.

CCCC/C=C\CCCCCCCCCC=O
inactive: Potency [1] | Potency [2] | Potency [3] | outcome [4] | Potency [5] | Potency [6] | outcome [7] | Potency [8] | outcome [9] | Potency [10] | outcome [11] | Potency [12] | outcome [13] | Potency [14] | Potency [15] | outcome [16]

O=S(O)(O)=S
inactive: cytotoxicity increase [1] -0.289% [at 6.97 µM] | cytotoxicity increase [2] 0.202% [at 6.97 µM] | cytotoxicity increase [3] -1.12% [at 6.97 µM] | activity change, negative = cytotoxic [4] 1% [at 6.97 µM] | activity change, negative = cytotoxicity [5] 1.38% [at 6.97 µM] | activity change, negative = cytotoxicity [6] 0.371% [at 6.97 µM] | cytotoxicity increase [9] 4.07% [at 6.97 µM] | activity change, negative = cytotoxicity [10] 6.4% [at 8.39 µM] | viability change, negative = cytotoxic [11] -0.767% [at 8.39 µM] | activity change, negative = inhibition [17] 19% [at 8.39 µM] | activity change, negative = inhibition [12] 3.04% [at 8.39 µM] | activity change, negative = cytotoxicity [13] 0.217% [at 8.39 µM] | viability change, negative = cytotoxic [14] -0.643% [at 8.39 µM] | viability change, negative = cytotoxic [15] 1.07% [at 8.39 µM] | activity change [16] -0.163% [at 8.39 µM]

CC(C)CCCC(C)(C)O
inactive: Potency [1] | Potency [2] | Potency [3] | outcome [4] | Potency [5] | Potency [6] | outcome [7] | Potency [8] | outcome [9] | outcome [11] | Potency [17] | Potency [12] | outcome [13] | Potency [14] | Potency [15] | outcome [16]

CCCCCCN
inactive: Potency [1] | Potency [2] | Potency [3] | outcome [4] | Potency [5] | Potency [6] | outcome [7] | Potency [8] | Potency [10] | outcome [11] | Potency [17] | Potency [12] | outcome [13] | Potency [14] | Potency [15] | outcome [16]

CC(C)c1ccc2cc(C(C)C)ccc2c1
inactive: outcome [18] | Potency [2] | Potency [3] | outcome [4] | Potency [5] | Potency [6] | outcome [7] | Potency [8] | outcome [9] | Potency [10] | outcome [11] | Potency [19] | Potency [17] | Potency [12] | outcome [13] | Potency [14] | Potency [15] | outcome [16]

Cc1ccsc1/C=C/C1=NCCCN1C
inactive: Potency [1] | Potency [2] | Potency [3] | outcome [4] | Potency [5] | Potency [6] | outcome [7] | Potency [8] | outcome [9] | Potency [17] | outcome [20] | Potency [12] | outcome [13] | Potency [14] | Potency [15] | outcome [16]

C[C@@H](O)[C@H]1C(=O)N2C(C(=O)O)=C(SCCN=CN)C[C@H]12
inactive: Potency [1] | Potency [2] | Potency [3] | outcome [4] | Potency [5] | Potency [8] | outcome [9] | Potency [10] | outcome [11] | Potency [17] | outcome [20] | Potency [12] | Potency [14] | Potency [15] | outcome [16]

O=C(CCN1CCN(CCO)CC1)N1c2ccccc2Sc2ccc(C(F)(F)F)cc21
inactive: Potency [1] | Potency [2] | Potency [3] | outcome [4] | Potency [5] | Potency [6] | outcome [7] | Potency [8] | outcome [9] | Potency [10] | Potency [19] | Potency [17] | outcome [20] | Potency [12] | outcome [13] | Potency [14] | outcome [16]

COC(=O)CCCCCCCC(=O)OC
inactive: Potency [1] | Potency [2] | Potency [3] | outcome [4] | Potency [5] | Potency [6] | outcome [7] | Potency [8] | outcome [9] | outcome [11] | Potency [12] | outcome [13] | Potency [14] | Potency [15] | outcome [16]

O=C(OCC1(COC(=O)c2cccnc2)CCCC(COC(=O)c2cccnc2)(COC(=O)c2cccnc2)C1O)c1cccnc1
inactive: Potency [1] | Potency [2] | Potency [3] | outcome [4] | Potency [5] | Potency [6] | outcome [7] | Potency [8] | outcome [9] | Potency [10] | outcome [11] | outcome [20] | Potency [12] | outcome [13] | outcome [16]

CC1(C)S[C@@H]2[C@H](N=CN3CCCCCC3)C(=O)N2[C@H]1C(=O)O
inactive: Potency [1] | Potency [2] | Potency [3] | outcome [4] | Potency [5] | Potency [6] | outcome [7] | Potency [8] | outcome [9] | Potency [10] | Potency [17] | outcome [20] | Potency [12] | outcome [13] | Potency [14] | Potency [15] | outcome [16]

CCOCCOC(=O)/C=C/c1ccc(OC)cc1
active: Potency [12] 11.9 µM
inactive: Potency [1] | Potency [2] | Potency [3] | outcome [4] | Potency [5] | Potency [6] | Potency [8] | outcome [9] | Potency [10] | Potency [17] | outcome [13] | Potency [14] | Potency [15] | outcome [16]

CCCCN
inactive: Potency [1] | Potency [2] | Potency [3] | outcome [4] | Potency [5] | Potency [6] | outcome [7] | Potency [8] | outcome [9] | Potency [10] | outcome [11] | Potency [12] | outcome [13] | Potency [14] | Potency [15] | outcome [16]

CCCCCCCCC(=O)Cl
inactive: outcome [18] | Potency [2] | Potency [3] | outcome [4] | Potency [5] | Potency [6] | outcome [7] | Potency [8] | outcome [9] | Potency [10] | Potency [17] | Potency [12] | outcome [13] | Potency [14] | Potency [15] | outcome [16]

c1ccc2nccnc2c1
inactive: Potency [1] | Potency [2] | Potency [3] | outcome [4] | Potency [5] | Potency [6] | outcome [7] | Potency [8] | outcome [9] | Potency [10] | outcome [11] | Potency [12] | outcome [13] | Potency [14] | Potency [15] | outcome [16]
